Screens: PubChem BioAssay, National Center for Advancing Translational Sciences (NCATS)
HP1b binding inh: HP1-beta chromodomain-methylated histone interaction inhibition. P83916. Potency, µM (titrated, usually from 114 µM), inactives show at the top dose activity change, negative = inhibition, actives largely listed as inhibitors. 0.56% of 390,000 active. AlphaScreen HP1-beta / biotin-H3K9me3 peptide binding; further: nearly all actives have a fitted effect of over 70% in size
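Compound inhibition of the preformed complex between 50 nM HP1-beta and 50 nM biotinylated H3K9me3 peptide was read by AlphaScreen. Buffer was PBS pH 7.4 with 0.01% Tween-20. Incubations ran 30 min at room temperature, with 10 ug/mL donor/acceptor beads.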
G9a block: blocks human histone lysine methyltransferase G9a; Q96KQ7; 8.8% of 350,000 active; Potency, µM (top dose mostly 102 µM), for inactives: top-dose activity, negative = inhibition, most hits filed as inhibitors; G9a H3K9 monomethylation, AlphaScreen, 2 h; further: on the % scale 0 is the no-effect control and ±100 the full control effect; nearly all actives have a fitted effect of over 75% in size
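Using a bead-based AlphaScreen, monomethylated H3K9 product from 2 h room-temperature reactions (G9a 20 nM, peptide 500 nM, SAM 20 uM) was detected with 0.5 ug/mL rabbit anti-H3K9me1 antibody.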
BAZ2B block: blocks human BAZ2B; Q9UIF8; AlphaScreen BAZ2B-H3K14Ac peptide displacement; Potency, µM (top dose mostly 114 µM), for inactives: at the top dose activity change, negative = inhibition, actives largely listed as inhibitors; 4.4% of 360,000 active; further: on the % scale 0 is the no-effect control and ±100 the full control effect; nearly all actives have a fitted effect of over 60% in size
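AlphaScreen luminescence quantifies BAZ2B engagement of H3K14Ac peptide; the protein and biotinylated peptide are both at 50 nM final, buffer PBS pH 7.4 with 0.01% Tween-20, all steps at room temperature.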
JMJD2A Tudor: JMJD2A Tudor domain (human) inhibition; O75164; AlphaScreen JMJD2A-Tudor / H3K4me3 peptide binding; 4.4% of 390,000 active; Potency, µM (doses to about 114 µM), without a hit: at the highest dose activity change, negative = inhibition, usual class: inhibitors; further: on the % scale 0 is the no-effect control and ±100 the full control effect; nearly all actives have a fitted effect of over 50% in size
L3MBTL1 inh: inhibitors of human L3MBTL1; Q9Y468; AlphaScreen L3MBTL1–H3K9me1 peptide binding; Potency, µM (top dose mostly 57.1 µM), for the others: top-dose activity, negative = inhibition, most hits filed as inhibitors; 0.66% of 230,000 active; further: on the % scale 0 is the no-effect control and ±100 the full control effect; nearly all actives have a fitted effect of over 60% in size
Target sequence (Q9Y468 whole entry, looked up): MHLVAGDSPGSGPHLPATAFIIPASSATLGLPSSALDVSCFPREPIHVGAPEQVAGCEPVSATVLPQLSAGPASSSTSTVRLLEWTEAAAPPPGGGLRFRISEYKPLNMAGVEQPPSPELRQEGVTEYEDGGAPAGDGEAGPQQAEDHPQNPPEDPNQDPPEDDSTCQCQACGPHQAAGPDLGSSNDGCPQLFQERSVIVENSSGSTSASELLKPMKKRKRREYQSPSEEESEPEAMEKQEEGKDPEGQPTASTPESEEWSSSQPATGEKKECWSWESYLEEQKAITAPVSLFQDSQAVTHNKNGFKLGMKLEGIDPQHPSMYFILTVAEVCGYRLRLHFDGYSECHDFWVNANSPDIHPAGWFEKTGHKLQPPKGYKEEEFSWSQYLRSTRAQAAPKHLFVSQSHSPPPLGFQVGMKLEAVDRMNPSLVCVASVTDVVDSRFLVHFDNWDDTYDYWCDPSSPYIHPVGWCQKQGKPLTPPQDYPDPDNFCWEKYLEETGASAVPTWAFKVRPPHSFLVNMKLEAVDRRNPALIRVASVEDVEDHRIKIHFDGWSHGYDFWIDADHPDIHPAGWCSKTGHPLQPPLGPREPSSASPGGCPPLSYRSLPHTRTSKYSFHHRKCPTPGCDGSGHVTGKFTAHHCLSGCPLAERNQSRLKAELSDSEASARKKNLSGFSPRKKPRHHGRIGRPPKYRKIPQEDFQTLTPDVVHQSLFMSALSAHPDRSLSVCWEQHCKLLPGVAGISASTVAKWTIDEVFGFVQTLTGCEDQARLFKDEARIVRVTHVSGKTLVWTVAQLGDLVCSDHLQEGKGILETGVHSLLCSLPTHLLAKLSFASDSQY
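First, the protein-peptide complex forms for 30 min at room temperature (L3MBTL1 50 nM, biotinylated H3K9me1 peptide 75 nM). Next, compounds are pin-transferred and incubated 30 min. Finally, AlphaScreen beads are added and read after 30 min.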
An asterisk follows results filed as active; ? = inconclusive; . = no result given; [ ] = remark or other dose. An excerpt weighted towards active compounds, which were near 11% of everything screened. The call rests on the fitted dose curve; in most records, active means well fitted inhibition curve with a large enough effect; inconclusive means small, poorly fitted or top-dose-only effect; inactive means no such curve, though single readings can be large or run the other way. Potency means the concentration at half of the fitted maximal effect.

SMILES	HP1b binding inh	G9a block	BAZ2B block	JMJD2A Tudor	L3MBTL1 inh
COCCNC(=S)N/N=C1\CC(C)CC(C)(C)C1 (stereo not given)	1%	50µM*	?	-25%	6%
COc1ccc(/C=C2\SC(=S)N(CC(=O)N3CCN(C)CC3)C2=O)cc1	-9%	-22%	-30%	-27%	-8%
CC1(C)CC(=O)C2=C(C1)O[C@@]1(CCCCN3C(=O)c4ccccc4C3=O)Cc3ccccc3C2O1	.	.	-1%[22.9 µM]	.	.
CC(C)(C)c1cc(CCC(=O)N2CCC2)cc(C(C)(C)C)c1O	31%	100%	89µM*	-6%	.
COc1ccc(/C=C2/C(=O)ON=C2C)cc1Cl	-5%	16µM*	-31%	-27%	.
CCOC(=O)N1CCN(C(=O)c2ccc3[nH]c(C)c(C)c3c2)CC1	19%	.	.	-16%	2%
O=C(CNC(=O)[C@@H]1Cc2ccccc2CN1)Nc1ccc2c(c1)OCCO2	14%	40µM*	?	-15%	.
COc1ccc(-c2[nH]ncc2/C=N\NS(=O)(=O)c2ccccc2)cc1OC	23%	50µM*	-8%	-9%	.
Fc1cc(F)cc(Nc2nc(NC3CCCC3)nc(C3CO3)n2)c1 (stereo not given)	.	.	.	-22%	.
CCc1ccc(/C=C/c2c[nH]c3ccccc23)[n+](CC)c1	22%	7.1µM*	0%	?	3%
C(#Cc1ccccc1)CN1CCCCC1	7%	19%[0.501 µM]	-3%	-12%	1%
CC(NC(=O)C1CCC(CNS(=O)(=O)c2ccc3c(c2)C(C)(C)C(=O)N3C)CC1)c1ccccc1 (stereo not given)	43%	19%	1%	-6%	-1%
CCOc1ccc(NC(=O)COC(=O)c2cc(C)oc2C)cc1	24%	.	.	2%	-2%
COc1ccc(C(=S)N2CCN(c3ccccc3C)CC2)cc1	-10%	8.9µM*	-28%	-30%	.
Cn1nccc1C(=O)Nc1sc2c(c1C#N)CCCC2	3%	71%	3%	-9%	.
Cc1ccc(S(=O)(=O)CCCS(=O)(=O)c2ccc(C)cc2)cc1	21%	12%	5%	8%	-7%
COCCSc1nnc(NC(=O)C2CCCO2)s1 (stereo not given)	24%	-6%	12%	-6%	11%
CC1=C(CC(=O)c2ccc(Cl)cc2)C(=O)c2ccccc2C1=O	-53%	?	32µM*	32µM*	?
COc1ccc(N/N=C(\C#N)C(=N)N2CCCCC2)cc1	27%	.	-37%	-33%	-25%
CCN(Cc1nc(-c2ccc(OC)cc2)oc1C)S(=O)(=O)c1ccc(C)cc1	?	?	?	11%	.
COCCNC(=O)C(c1ccc(C)cc1)N(C(=O)CCC(=O)Nc1ccccn1)c1ccccc1C (stereo not given)	12%	1%	6%	-13%	.
Cc1ccc(-n2nc(C)c(NC(=O)COC(=O)c3ccccc3NCCO)c2C)cc1	22%	50µM*	13%	-4%	5%
O=C(/C=C/c1ccco1)Nc1ccc(N2CCCC2)cc1	-13%	0.89µM*	-33%	-30%	-13%
CCOc1ccc(-n2c(=O)c3c(C)c(C(=O)N(C)C)sc3n(CC(=O)Nc3c(C)cc(C)cc3C)c2=O)cc1	9%	8%[59 µM]	-9%	-20%	.
Cc1ccccc1C(=O)NC(=S)Nc1ccccc1N1CCCC1	?	20µM*	25µM*	25µM*	?
SMILES	HP1b binding inh	G9a block	BAZ2B block	JMJD2A Tudor	L3MBTL1 inh
Cc1nc2ccn(Cc3cccs3)c(=O)c2cc1C(=O)N1CCN(c2ccccc2)CC1	18%	-8%[59 µM]	-26%	-24%	.
CCN1CCN(c2cc(C)c3cc(NC(=O)/C=C/c4cccc(Cl)c4)ccc3n2)CC1	-35%	11µM*	?	32µM*	.
COCCCn1c(=O)/c(=C\c2cccc(OC)c2OC)s/c1=C(/C#N)C(=O)Nc1ccc(C(=O)O)cc1	6%	-21%[59 µM]	45µM*	-9%[11.4 µM]	-11%
COc1ccccc1CNC(=O)CCC1N=C2c3ccccc3N=C(SCC(N)=O)N2C1=O (stereo not given)	-5%	20%[59 µM]	-2%	-15%	.
Cc1cc(-c2n[nH]c(=S)n2/N=C/c2sccc2C)n[nH]1	?	1.3µM*	?	3.2µM*	-4%
O=C(CSc1nc(-c2ccccc2)[nH]c1-c1ccccc1)Nc1ccc2c(c1)OCO2	?	22µM*	56µM*	?	.
O=c1cc(CN2CCOCC2)c2ccc(O)c(O)c2o1	42%	7.9µM*	-9%	?	.
CC(Nc1ccc(-c2nc(-c3ccccn3)no2)cc1[N+](=O)[O-])c1ccccc1 (stereo not given)	32%	-6%[59 µM]	-5%	-20%	.
O=c1[nH]nc(Cc2ccccc2)c2ccccc12	20%	-4%[59 µM]	7%	-4%	.
COC(=O)c1ccc(NC(=O)CCn2cccn2)cc1	43%	9%[59 µM]	2%	2%	.
Cn1c2ccccc2c2ccc3c(c21)C(=O)C=CC3=O	11µM*	.	.	16µM*	.
NNc1nc2c(Cl)c(Cl)ccc2s1	-34%	?	50µM*	10µM*	-3%
CCC(C)NCCOc1cccc(Br)c1 (stereo not given)	?	8.9µM*	-26%	4.5µM*	4%
Cc1cc(Cl)ccc1NC(=O)CCS(=O)(=O)c1cc2c(cc1C)NC(=O)CO2	29%	8%[59 µM]	4%	-23%	.
CCOc1cc(C(c2c(C)[nH][nH]c2=O)c2c(C)[nH][nH]c2=O)ccc1OCc1ccc([N+](=O)[O-])cc1	4%	?	-31%	?	.
CC(C)Sc1nc(-c2ccccc2)cc(=O)[nH]1	11%	35µM*	-32%	-10%	0%
Cc1cc(N2CCN(C)CC2)nc2ccc(NC(=S)NCc3cccs3)cc12	-7%	40µM*	-33%	-33%	.
CCCOC(=O)C1=C(C)NC2=C(C(=O)C(C(=O)OC)C(C)C2)C1c1ccc(N(CC)CC)cc1 (stereo not given)	-6%	3.5µM*	?	-32%[57.1 µM]	-18%
Cc1cc(N/N=C/c2ccccc2O)c2ccccc2n1	-5%	.	?	?	-6%
Cc1ccc(Nc2nc(N)nc(CN3CCN(Cc4ccc5c(c4)OCO5)CC3)n2)cc1C	-5%	.	40µM*	?	-13%
O=C(NS(=O)(=O)c1ccccc1Cl)c1ccc[nH]1	.	79µM*	-9%	.	-17%
CCOC(=O)c1cccc(NC(=O)c2cc3c(=O)n(C)c4ccccc4c3n2C)c1	33%	-9%[59 µM]	?	-13%	.
CCOc1ccc(/C=C/c2nc(C#N)c(NC3CCCCC3)o2)cc1	-8%	-3%[59 µM]	-30%	-27%	.
Cc1ccc(Sc2ccc(CN3CCCCC3)cc2[N+](=O)[O-])cc1	?	18µM*	?	35µM*	?
CCOc1ccc2nc(SCC(=O)N(CCOC)c3c(N)n(Cc4ccccc4)c(=O)[nH]c3=O)[nH]c2c1	45%	10µM*	-4%	6%	4%
COCCNC(=O)[C@H]1C[C@@H]1[C@H](NP(=O)(c1ccccc1)c1ccccc1)c1ccccc1	38%	56µM*	0%	-11%	-14%
CC(Sc1ccc2ccccc2n1)C(=O)O (stereo not given)	25%	50µM*	2%	-11%	6%
Cc1cc(N=Nc2ccccc2)c(NCC(O)C(O)C(O)CO)cc1C (stereo not given)	?	20µM*	16µM*	45µM*	.
O=C(CSc1nc(=O)n(Cc2ccco2)c2c1CCC2)NCc1ccccc1Cl	10%	-8%[59 µM]	-14%	-10%	.
